Rv3671c inh = Rv3671c (M. tuberculosis) protease inhibition; inhibition, % at 5.96 µM; 320,000 compounds, 0.048% hits; AID 2606; in the data active means inhibition above about 38%;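 further: extracellular domain of Rv3671c used as enzyme; 0% = enzyme with DMSO and 100% = no enzyme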
UGM FP inh = inhibitors of M. tuberculosis UDP-galactopyranose mutase. 320,000 compounds, 0.06% hits. inhibition, % at 10 µM. AID 504406. purified UGM, fluorescence polarization probe displacement; in the data active means inhibition above about 10%, passing the limit was not always enough; inconclusive means no clear call, values can overlap the other calls
Target sequence (P9WIQ1 whole entry, looked up): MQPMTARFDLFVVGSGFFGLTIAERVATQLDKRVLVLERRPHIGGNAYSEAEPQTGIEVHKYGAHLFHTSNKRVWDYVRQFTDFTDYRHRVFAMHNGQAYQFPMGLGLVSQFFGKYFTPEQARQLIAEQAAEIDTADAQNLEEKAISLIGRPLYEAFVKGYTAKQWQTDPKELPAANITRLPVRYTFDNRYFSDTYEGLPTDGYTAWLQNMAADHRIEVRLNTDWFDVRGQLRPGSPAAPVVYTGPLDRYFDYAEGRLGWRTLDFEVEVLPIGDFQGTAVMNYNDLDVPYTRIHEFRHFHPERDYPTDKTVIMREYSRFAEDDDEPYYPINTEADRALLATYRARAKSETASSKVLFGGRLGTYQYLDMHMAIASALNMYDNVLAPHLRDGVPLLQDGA
RecA intein inh = inhibitors of M. tuberculosis RecA intein splicing; cell-free RecA intein splicing, fluorescence; P9WHJ3; 290,000 compounds, 0.75% hits; inhibition, % (no concentration beside the values); in the data active means inhibition above about 30%; inconclusive means no clear call, values can overlap the other calls;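 further: 0% = vehicle wells and 100% = reference inhibitor control wells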
FBA Mtb inh = Mtb fructose-bisphosphate aldolase inhibition; purified M. tuberculosis FBA, fluorescence read-out; 360,000 compounds, 2.3% hits; inhibition, % at 1 µM; P9WQA3; in the data active means inhibition above about 27%;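 further: 0% = vehicle and 100% = reference inhibitor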
Mtb betalactam = beta-lactam sensitization of Mtb H37Rv; inhibition, % at 25 µM; 330,000 compounds, 0.27% hits; M. tuberculosis H37Rv growth with meropenem, percent inhibition; call rule not given here;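 further: growth measured after seven days incubation then overnight dye step; 0% = bacteria only wells and 100% = bacteria with antibiotic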
GDH-TPI counter = GDH-TPI coupled enzyme inhibition counter-screen | inhibition, % at 4.8 µM | 360,000 compounds, 1.2% hits | GDH-TPI coupled enzyme counterscreen, NADH absorbance; in the data active means inhibition above about 30%;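 further: 0% = DMSO wells and 100% = wells lacking the enzyme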
Numbers without * were called inactive; i = inactive; ? = inconclusive; nt = no result given; + = active, no number. Most compounds without a hit are left out; they make up all but 4% or so of the library.

SMILES	Rv3671c inh	UGM FP inh	RecA intein inh	FBA Mtb inh	Mtb betalactam	GDH-TPI counter
CNC(=S)N1N=C(c2ccccc2)CC1c1ccccc1Cl (stereo unspecified)	-2	4	-5	2	3	6
Cc1nc(N2CCOCC2)c2c(C)c(C(=O)Nc3ccccc3Cl)sc2n1	17	-3	-2	-3	-9	31*
CN(C)c1ccc(/C=N/NC(=O)c2ccc3c(c2)OCO3)cc1	nt	2	-38	5	-2	42*
COc1ccc(NC(=O)CSc2nc3sc(C)cc3c(=O)n2C)c(OC)c1	1	0	4	-6	4	-5
Cc1cccc(CN2CCN(C(=O)CCl)CC2)c1	-15	-3	33*	0	98	7
Cc1ccc(S(=O)(=O)c2c(N)n(-c3ccccc3)c3nc4ccccc4nc23)cc1	-6	-1	-6	129*	2	14
CCOc1cc(/C=N/NC(=O)N/N=C/c2ccc(O)c(OCC)c2)ccc1O	-2	1	-1	nt	6	nt
COc1ccc2c(Cl)c(C(=O)N/N=C3\CCCC(=O)C3)sc2c1	3	1	3	-5	8	34*
CCN(CC)CCOc1ccc(Br)cc1	-1	1	-2	1	-3	18
Cc1ccc(Oc2coc3cc(OC(=O)c4cccs4)ccc3c2=O)cc1	-11	1	12	10	15	-3
COc1cc(/C=N/NC(=O)c2cccc(NC(=O)c3ccccc3C)c2)ccc1O	5	-4	-1	-1	-6	16
COCCNC(=O)C1(C)CCCN(C(=O)c2ccccc2)C1 (stereo unspecified)	nt	nt	nt	-1	nt	7
Cc1ccc(NC(=O)CCl)cc1S(=O)(=O)N1CCCCCC1	14	-2	52*	-3	96	-4
O=C1/C(=C/c2cccnc2)SC(=S)N1NS(=O)(=O)c1ccccc1	-15	-2	6	0	4	34*
CCCn1c(=N)c(C(=O)NCC2CCCO2)cc2c(=O)n3cccc(C)c3nc21 (stereo unspecified)	-7	1	i	+	-4	15
COCCCNC(=O)CSc1nc2c(sc(=S)n2-c2cc(Cl)ccc2OC)c(=O)[nH]1	-3	1	0	-1	-7	29
Cc1cc(=O)oc2c(CN3CCCC3)c(O)ccc12	10	-1	-59	+	3	19
COc1cc2[nH]c3c(Cl)ncnc3c2cc1OC	3	0	1	3	-4	12
CCNc1nc(N)c(C(=C(C#N)C#N)c2ccccc2)s1	-5	4	-8	167*	-1	23
Cc1ccc(C(=O)N/N=C\c2cccn2C)cn1	-1	-1	0	2	-4	54*
COc1cc(/C=C/c2nc3ccccc3c(=O)[nH]2)ccc1O	nt	nt	nt	-3	nt	41*
Nc1ccc(-c2nc3ccccc3[nH]2)cc1	-5	0	nt	117*	-4	23
CCCCCCOC(=O)c1ccc(OC(=O)c2cccnc2)cc1	2	-2	61*	-3	96	-2
c1ccc2c(N3CCCCC3)nc(N3CCCC3)nc2c1	0	2	7	9	-3	-4
COc1ccc(C(=O)N/N=C\C(C)=C\c2ccccc2)cc1OC	-4	4	4	-6	-2	51*
SMILES	Rv3671c inh	UGM FP inh	RecA intein inh	FBA Mtb inh	Mtb betalactam	GDH-TPI counter
COc1cc2c(cc1OC)-c1cc(Nc3ccccc3)nc(=O)n1CC2	8	2	14	9	0	18
N#Cc1nc(-c2ccc(F)cc2)oc1N1CCCCC1	5	1	1	178*	-7	18
N/C(=N\N=C\c1ccco1)SC1CC(=O)N(c2ccc(C(=O)O)cc2)C1=O (stereo unspecified)	3	4	0	-7	4	45*
Nc1cc(C(=O)O)c(Oc2ccc(Cl)cc2Cl)cc1C(=O)O	-9	4	-1	+	-5	-1
CN(C)c1ccc(/C=N/N2CCN(c3ccccn3)CC2)cc1	1	1	-2	-3	-9	39*
COc1ccc(C(=O)N(CN2CCCC2=O)c2cc(C)on2)cc1OC	4	1	-1	2	-19	15
CCC(CC)c1nnc(NC(=O)C2CSC3(C)CCC(=O)N23)s1 (stereo unspecified)	-1	4	-1	1	-3	-2
CCc1ccc(N=C2NC(=O)/C(=C/c3ccc(OCC(=O)O)cc3)S2)cc1	-1	-2	10	-2	-4	40*
CN(C)/C=N/c1sc2c(c1C#N)CC(C)(C)NC2(C)C	2	0	-1	0	10	36*
O=C(CCN1C(=O)S/C(=C\c2ccccc2)C1=O)NC1CCS(=O)(=O)C1 (stereo unspecified)	4	-3	-1	-3	0	36*
Cn1c(C(=O)NCCN2CCOCC2)cc2c(=O)n3ccccc3nc21	3	0	-484	+	1	22
COc1ccc(NC(=O)CN(C)C(=O)c2ccc(NS(=O)(=O)c3ccc(F)cc3)cc2)cc1	1	-3	-4	-1	-2	5
Cc1[nH]n(-c2ccccc2)c(=O)c1/C=N/NC(=O)c1cccc(F)c1	8	4	11	10	76	20
CNC(=O)c1cc(C(=O)c2ccc(Cl)cc2)c[nH]1	-2	1	2	8	4	2
CCN(CC)CCCNc1oc(-c2cccc(Cl)c2)nc1C#N	3	2	0	134*	-12	0
CCOc1ccc(NCC(=O)N/N=C/C=C/c2ccccc2)cc1	1	0	1	-2	-6	12
CC1(C)CC(=O)C2=C(C1)NC(Nc1nc3ccccc3o1)=NC2c1ccccn1 (stereo unspecified)	4	1	-4	-2	91	44*
O=C(N/N=C/c1ccco1)/C(=C/c1cccc([N+](=O)[O-])c1)NC(=O)c1ccccc1	-6	2	10	-4	4	28
COc1ccc(N2CCN(C(=O)c3ccc(Br)o3)CC2)cc1	-5	2	-1	2	-6	0
COc1ccc(/C=N\NC(=O)/C(=C\Nc2nccc(C)n2)NC(=O)c2ccccc2)cc1	7	0	-2	0	-2	63*
Nc1o[nH]c(=O)c1C1CCCCC1	nt	nt	nt	-2	nt	-1
COc1ccccc1NC(=O)Cn1c2ccc(F)cc2c2nc3n(c(=O)c21)CCS3	-14	0	0	9	1	18
Cc1cc(S(=O)(=O)ON2C(=O)c3ccccc3C2=O)ccc1F	7	3	1	37*	-5	8
c1ccc2c(c1)NC1(CCCCCC1)n1c-2nc2ccccc21	3	-5	-22	161*	0	12
COc1ccccc1C(=O)Oc1ccc2ccc(=O)oc2c1	10	0	-87	117*	4	16
Cc1ccc(CN(C)C(=O)CN2C(=O)NC(c3ccccc3)(c3ccccc3)C2=O)c(C)c1	0	1	nt	-2	8	-4

Bioassay records: PubChem, several laboratories
